Experimental findings from PubChem BioAssay AID1209 (Sanford-Burnham Center for Chemical Genomics, 2008) are described below.

Among all 190,000 compounds or so, about 810 (0.43%) were called active. The sample holds actives, similar compounds and a random draw of the others, so the mix is not that of the screen. A number with no mark means an inactive call. Rule as the data show it: active = inhibition above about 50%; inactive = the rest.

For this assay, the target named is Mannose-6-phosphate isomerase (Homo sapiens) (UniProt P34949). The experiment in a line: MPI enzyme activity inhibition – biochemical, fluorescence intensity, coupled assay, primary screen (AID 1209).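 Also: plate controls were DMSO vehicle for no effect and wells lacking substrate for full effect.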 The following applies: purified PMI enzyme, at 20 µM, hits give high values.
Sequence of Mannose-6-phosphate isomerase (Homo sapiens) (P34949 whole entry, looked up): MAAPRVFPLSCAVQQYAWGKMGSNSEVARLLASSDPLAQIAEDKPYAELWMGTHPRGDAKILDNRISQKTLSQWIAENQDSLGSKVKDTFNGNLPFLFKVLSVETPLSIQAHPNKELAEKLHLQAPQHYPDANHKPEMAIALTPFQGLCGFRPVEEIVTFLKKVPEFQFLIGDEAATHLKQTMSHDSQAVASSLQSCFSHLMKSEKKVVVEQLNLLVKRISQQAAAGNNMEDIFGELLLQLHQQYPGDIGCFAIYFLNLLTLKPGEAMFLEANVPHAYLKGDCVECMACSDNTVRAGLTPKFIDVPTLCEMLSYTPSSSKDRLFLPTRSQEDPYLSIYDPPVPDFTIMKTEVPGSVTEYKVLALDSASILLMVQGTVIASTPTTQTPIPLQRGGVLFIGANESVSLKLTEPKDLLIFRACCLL
In the case of `CC(=O)Nc1ccc(S(=O)(=O)c2ccc(C)cc2)cc1`, the inhibition is 10.7%. As to `CCOc1ccc2c(c1)n([O-])c1c([n+]2=O)CCCC1`, the inhibition was 56.8% (active).

With `Cc1ccc(C(=O)c2c(NC(=O)c3ccccc3)sc(C)c2C)cc1`, the inhibition was 59.8% (active). Regarding `CN(C)CCCN(C(=O)c1cc2ccccc2oc1=O)c1nc2c(F)cccc2s1`, the inhibition is 7.5%. In the case of `Cn1c(=O)cc(-c2ccccc2)c2ccccc21`, the inhibition is 1.5%. The result for `Cn1c(NC(=O)Cc2cccc3ccccc23)cc(=O)n(C)c1=O` reads 7.2%; that for `N/C(=N/O)c1nc(N2CCCCC2)nc(N2CCCCC2)n1`, 2.2%; that for `CNc1ccc2nnc(C(F)(F)C(F)(F)C(F)(F)F)n2n1`, -0.7%.

Take `CCN(CC)C(=O)c1cn(C)c(=O)c2cc(OC)c(OC)cc12`: the inhibition was 12.6%. Next, `O=c1oc2c(O)c(O)cc3c(=O)oc4c(O)c(O)cc1c4c23`: 67.5% (active); `Cc1ccc(-c2nnc(N3CCN(c4ccccn4)CC3)c3ccccc23)cc1`: 10.5%. The result for `CCOc1ccc(NS(=O)(=O)c2ccc(NC(=S)NC(C)=O)cc2)cc1` reads 4.1%; that for `c1ccc2[nH]c(SN3CCOCC3)nc2c1`, 94.5% (active). The result for `Cc1ccc(-n2c(=S)[nH]c3sc4c(c3c2=O)CCC4)cc1` reads 2.3%; that for `CCOc1ccc2nc(N(CCN(CC)CC)C(=O)c3cccc([N+](=O)[O-])c3)sc2c1`, 33.9%.

Regarding `OC(CNCc1ccccc1Cl)C(F)(F)F` (stereo not given), the inhibition was 5.4%. For `COC(=O)C1CCN(C(=O)c2ccc(SC)cc2OC)CC1`, the inhibition was 6.4%. As to `Cc1ccc2c(nc3s/c(=C/c4cccs4)c(=O)n32)c1C`, the inhibition is -7.9%. For `COc1ccc(NS(=O)(=O)c2ccc(N3CCOCC3)c(NC(=O)C(C)C)c2)cc1`, the inhibition is -20%. Turning to `CCOC(=O)c1c(N)sc(C(=O)OCCOC)c1C`, the inhibition is 51% (active). Take `CN(C)/C=N/c1ncc(C(=O)c2ccc(Cl)cc2Cl)s1`: the inhibition is -11.6%. On to `Cc1ccc(-c2nc(N)s[n+]2-c2ccccc2)cc1`, for which the inhibition was 106% (active). Consider `COc1cc(CNc2ccc(N3CCCC3)cc2)ccc1OCc1ccccc1`, for which the inhibition was 86.4% (active). The result for `Cn1c(SCC(=O)N2CCN(c3ccccc3)CC2)nnc1-c1ccco1` reads 4.2%; that for `NC(=O)c1ccsc1NC(=O)CSc1nnc(Nc2ccccc2)s1`, 0.1%; that for `CCOc1ccccc1OCc1nn2c(COc3ccccc3)nnc2s1`, 45.2%. As to `NC(=S)N/N=C/c1ccccc1`, the inhibition was 11.4%. `Cc1ccc(C)c(NC(=O)CSc2ccc(-c3ccco3)nn2)c1`: the inhibition is 8.2%. For `COC(=O)c1sc(=S)n(-c2cc(F)ccc2F)c1N`, the inhibition was 55.8% (active). Next, `COc1ccc(CN2C(=O)c3ccccc3C2C(=O)NCCc2ccccc2)c(OC)c1` (stereo not given): 17.9%. `CCC(CC(C)(C)O)C(=O)NNC(=S)Nc1ccccc1` (stereo not given): the inhibition is 3.1%.

In the case of `CCOC(=O)c1nn(-c2ccccc2)c(=O)c2c(N)scc12`, the inhibition is 36.2%. Next, `CCn1c(COc2cccc3ccccc23)nnc1SCC(=O)OC1CCCCC1`: 17.8%; `CC(C)CC(c1nnnn1Cc1ccc2c(c1)OCO2)N1CCC(C(N)=O)CC1` (stereo not given): 7.2%; `CCOc1cc(CNC)ccc1OCC(=O)NC(C)(C)C`: -7.3%. Next, `O=C(CCNc1ccc(F)cc1)c1cccc([N+](=O)[O-])c1`: 47.5%; `Cc1cc(C(=O)N/N=C/c2cccc([N+](=O)[O-])c2O)n[nH]1`: 52.3% (active).

On to `Cc1nc2ccc(NC(=S)NCCCO)cc2nc1C`, for which the inhibition was -27.3%. The result for `N#CCCn1cc(C(=O)O)c(-c2cc3ccccc3o2)n1` reads -2.3%. As to `COC(=O)c1c(NC(=O)/C=C/c2ccco2)sc2c1CCC2`, the inhibition is -2.8%. As for `NC(=O)c1cc2cc(Cc3ccccc3Cl)ccc2oc1=O`, the inhibition was -1.2%. Consider `Cc1cc(C)n(-c2ccc([N+](=O)[O-])cc2)n1`, for which the inhibition was 7%.

For `O=C(Nc1ccc(F)cc1)Nc1ccc(N2CCOCC2)c2nonc12`, the inhibition is 15.4%. On to `O=C(Nc1ccc(N2CCCC2)c(Cl)c1)c1ccccc1[N+](=O)[O-]`, for which the inhibition is -3.5%. The result for `O=C1c2ccccc2C(=O)N1CCSc1n[nH]c(=S)s1` reads -5.1%; that for `Cc1csc(SCC(=O)NC(=O)NC2CCCC2)n1`, 5.2%.

For `Oc1cccc(NC(=S)Nc2ccc(SC(F)F)cc2)c1`, the inhibition was 18.1%.

Take `COCCN(C(=O)Cn1nnc2ccccc21)C(C(=O)NC1CCCC1)c1ccc(OC)cc1OC` (stereo not given): the inhibition is -10.6%. The result for `CCOC(=O)c1ccc(NC(=O)CSCC(=O)OCC(=O)c2ccccc2)cc1` reads 19.6%. The result for `COc1ccc(N2CCN(S(=O)(=O)c3cccc(C(F)(F)F)c3)CC2)cc1` reads -0.4%; that for `O=C(Cc1csc(N2CCOCC2)n1)N/N=C/c1ccc(O)c(O)c1O`, 83.3% (active); that for `O=C(O)/C=C/C(=O)Nc1ccc(SC(F)(F)F)cc1`, -22.4%. The result for `COc1cccc(C(=O)/C=C/c2ccc(N3CCCCC3)c([N+](=O)[O-])c2)c1` reads 14.3%; that for `COc1ccc(CCNC(=O)c2nnn(CC(=O)Nc3cccc(F)c3)c2N)cc1OC`, -0.3%. For the molecule `CCOC(=O)c1c(CN2CCC(C)CC2)oc2ccc(OC)cc12`, the inhibition was -3.3%. With `COC1=C(OC)C(=O)C(CCCCCCCCCCO)=C(C)C1=O`, the inhibition is 53.5% (active). Consider `O=C(NCc1ccncc1)c1cncc(Br)c1`, for which the inhibition was 2%. In the case of `Nc1nc2c(s1)COc1ccccc1-2`, the inhibition is 12.7%.

With `O=C1CC(c2ccc(O)cc2)Oc2cc(O)cc(O)c21` (stereo not given), the inhibition is 11.5%. Regarding `Cc1sc(NC(=S)NC(=O)c2ccco2)c(C#N)c1C`, the inhibition was 4.5%. The result for `O=C(Nc1nc(-c2ccccc2)cs1)C1COc2ccccc2O1` (stereo not given) reads 9.1%; that for `Cc1cc(NC(=S)N(CCCN2CCN(C)CC2)Cc2ccco2)ccc1Cl`, 3.6%. `COc1ccc2c(c1)C(=O)N(c1ccccc1C)C(=O)C2(C)C`: the inhibition is -9.2%. Turning to `Cn1c(=O)c2c(nc(CN3CCOCC3)n2CCCO)n(C)c1=O`, the inhibition was -8.2%.

As to `CCCN1C2CCCC1CC(NC(=S)Nc1cc(C)cc(C)c1)C2` (stereo not given), the inhibition was 7.1%. The result for `Cc1ccc2c(c1)n([O-])c1c([n+]2=O)CCCC1` reads 17.7%. Next, `COc1ccccc1NS(=O)(=O)c1cccc(C(=O)NN=C2CCCCCC2)c1`: -1.7%; `CCOC(=O)COn1c(=O)c(C)[n+]([O-])c2ccccc21`: 4.8%; `COc1ccccc1NS(=O)(=O)c1cc(NC(=O)Nc2cccc(C)c2)ccc1N1CCCCC1`: 0.3%. The result for `COc1ccc(NS(=O)(=O)c2ccc(OCC(=O)N3CCOCC3)cc2)cc1` reads 10.6%; that for `CC(C)(C)NC(=O)Nc1ccc2nccnc2c1`, 4.4%. Consider `COc1ccc(NC(=O)c2ccc(S(=O)(=O)N3CCOCC3)cc2)c(OC)c1`, for which the inhibition is 7.2%. On to `CCOC(=O)NC1(NCc2ccccc2)Oc2ccccc2O1`, for which the inhibition was 51.2% (active). Next, `CC(C)(C)C(=O)CSc1nc2c(c(-c3cccs3)c1C#N)CCC2`: -25.9%; `CC(Oc1ccccc1)C(=O)N1CCN=C1SCc1ccccc1` (stereo not given): -6.4%. Consider `COc1ccc(-c2n[nH]c(C)c2-c2ccc(Cl)cc2)c(O)c1OC`, for which the inhibition was 6.7%. Take `Oc1ccc(/C=N/Nc2nc(N3CCCC3)nc(N3CCCC3)n2)cc1O`: the inhibition is 57.6% (active). As to `O=C1CN(C(=O)CSc2nc(-c3ccccc3)cs2)c2ccccc2N1`, the inhibition was -3.1%. Turning to `O=C(NC(NC(=O)c1ccccc1)c1ccccc1)c1ccccc1`, the inhibition was -8.6%. The result for `COc1ccc(C(=O)c2coc(-c3ccccc3C(=O)O)c2C(=O)O)cc1` reads -8.2%. On to `COc1cccc(NC(=O)C2CC(=O)N(C)C(=Nc3cccc(F)c3)S2)c1` (stereo not given), for which the inhibition was 15.4%.

In the case of `Cn1c(N)c(C(=O)NCc2ccccc2)sc1=S`, the inhibition is 12.3%.

As for `CSc1ccccc1NC(=O)c1cc(-c2cccnc2)nc2ccc(Br)cc12`, the inhibition is -3%. Next, `Cc1sc(NC(=S)Nc2ccc(F)cc2)c(C(N)=O)c1C`: 51.8% (active); `CCN(CC)C(=O)c1c(NC(=O)c2ccccc2)sc(C)c1C`: -0.5%.

`CN(C)c1cc(N/N=C\c2ccccc2)nc(N(C)C)n1`: the inhibition was 59.2% (active). Turning to `COc1cc(N=c2ssnc2Cl)c(OC)cc1Cl`, the inhibition is 98.9% (active). Turning to `Cc1cc(C(=O)N/N=C/c2cc(N=Nc3ccccc3)ccc2O)n[nH]1`, the inhibition is 4.9%. Regarding `O=C(CNCc1ccc(F)cc1)Nc1ccccc1[N+](=O)[O-]`, the inhibition was 5%.

On to `COc1cccc(NC(=S)/C(=C(\[O-])c2ccc([N+](=O)[O-])cc2)[n+]2ccccc2)c1`, for which the inhibition is -1.1%.

With `CCCC(=O)NCCCc1nc2ccccc2n1C(C)C`, the inhibition is 2.7%. Turning to `NS(=O)(=O)c1ccc(N/N=C/c2ccccc2Br)cc1`, the inhibition was 2%. Next, `Cc1cc([N+](=O)[O-])nn1CCCC(=O)Nc1sc2c(c1C(N)=O)CCCC2`: 53% (active); `COc1ccccc1N1C(=O)CC(Sc2nc(C)cc(C)n2)C1=O` (stereo not given): 0.4%. Next, `COC(=O)c1c(N2C(=O)CC(Sc3ccccc3C(=O)O)C2=O)sc(C)c1C` (stereo not given): -16.2%; `CCN=c1scc(C)n1/N=C/c1ccc(O)c(O)c1O`: 82.5% (active). For the molecule `Cc1ccc(N/C=C/C(=O)c2sc(-c3ccccc3)nc2C)cc1`, the inhibition is 14.3%. For the molecule `Cc1cc(C)c2cc(CNC3CCCC3)c(Cl)nc2c1`, the inhibition was 8.6%. Next, `Cc1ccc(CCNc2ccccc2C)cn1`: -6.3%. In the case of `NS(=O)(=O)c1ccc(NC(=S)NCc2ccco2)cc1`, the inhibition is 55.4% (active).

One may read the inhibition as the drop in the measured response relative to a control, in per cent.
